“And” between values parts separate entries of the source, which are not always exact repeats. Identical values can stand only once. Records with an inconclusive call do not appear. The source made the active and inactive calls. Rule for the calls, unless noted: active = hit-call score of the fitted dose curve at least 0.9, where 1 is the maximum; inactive = score below 0.9.
Columns and labels:
[1] = CCTE_Harrill_HTTr_Viability_MCF7: CCTE's 6-hour Cell Viability Assessment for the High-Throughput Transcriptomics (HTTr) Platform, in MCF-7 cells cultured in DMEM + 10% fetal bovine serum, Harrill Lab (AID 2284010)
Summary of the method: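 PI exclusion, high-content imaging; 8-pt dilution series, 6 h exposure; bidirectional fit vs DMSO (neg. ctrl/baseline); gain of signal = loss of membrane integrity.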

[2] = CCTE_Harrill_HTTr_Apoptosis_MCF7: CCTE's 6-hour Apoptosis Assessment for the High-Throughput Transcriptomics (HTTr) Platform, in MCF-7 cells cultured in DMEM + 10% fetal bovine serum, Harrill Lab (AID 2284011)
Summary of the method: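 High-content imaging of CellEvent Caspase 3/7 Green signal follows a six-hour exposure, with eight concentrations per chemical. MCF-7 cells grown in DMEM plus 10% fetal bovine serum; activity fitted in both directions against DMSO.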

[3] = CCTE_Harrill_HTTr_CellCount_MCF7: CCTE's Cell Proliferation Assessment for the High-Throughput Transcriptomics (HTTr) Platform, Harrill Lab (AID 2284012; active = hit-call score of the fitted dose curve at least 0.9, where 1 is the maximum;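 note: count of Hoechst-stained nuclei per well by high-content imaging in MCF-7 cells; cells exposed to compound for six hours; intended direction is loss of nuclei count meaning fewer cells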)
Summary of the method: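 Readout: Hoechst nuclear count by high-content imaging. MCF-7, 8-point dilution series, 6 h exposure. Bidirectional fit vs DMSO baseline.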

[4] = biological target: Estrogen receptor (Homo sapiens) (UniProt P03372); assay: CCTE_Deisenroth_AIME_96WELL_LUC_Active: CCTE's 96-well Estrogen Receptor Transactivation Assay with AIME metabolic competence (ERTA luciferase; metabolism positive), Deisenroth Lab (AID 2284023; active = hit-call score of the fitted dose curve at least 0.9, where 1 is the maximum)
Summary of the method: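 Metabolism-positive mode: induced rat hepatic S9 in alginate microspheres conditions test solutions (0.002 - 200 uM, 10 points) for 2 hours. VM7Luc4E2 ER luciferase reporter cells then exposed 24 h; positive-direction fit against 17beta-estradiol, n=4 typical.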

[5] = biological target: Estrogen receptor (Homo sapiens) (UniProt P03372); assay: CCTE_Deisenroth_AIME_96WELL_LUC_Inactive: CCTE's 96-well Estrogen Receptor Transactivation Assay without AIME metabolic competence (ERTA luciferase; metabolism negative), Deisenroth Lab (AID 2284025; active = hit-call score of the fitted dose curve at least 0.9, where 1 is the maximum)
Summary of the method: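 Metabolism-negative arm: chemicals (0.002–200 uM, 10 points) incubated 2 h with alginate-water microspheres, then medium moved onto VM7Luc4E2 cells for 24 h luciferase read-out. Positive direction vs 17beta-estradiol; n≥4 experiments.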

[6] = CCTE_Shafer_MEA_acute_spike_number: CCTE's Neural Acute Assay for Total Number of Spikes, Shafer Lab (AID 2284008);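 note: curve fitted for decrease in spike count so AC50 reflects inhibitors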
Summary of the method: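 Total spike count from 40 min recordings before and during compound exposure (0.03-40 uM), given as per-well percent change. Cortical cultures from rat, DIV 13 or 15, 37 C; adaptive detection threshold 8x rms noise.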

[7] = CCTE_Shafer_MEA_acute_firing_rate_mean: CCTE's Neural Acute Assay for Mean Firing Rate, Shafer Lab (AID 2284009);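 note: analyzed for loss of signal so actives lower firing rate relative to DMSO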
Summary of the method: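 Spontaneous spiking of primary rat cortical networks, DIV 13/15, 37 C. Compound 0.03-40 uM, n ≥3 wells; 40 min baseline vs 40 min treated. Endpoint fitted in loss-of-signal direction against DMSO.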

[8] = CCTE_Shafer_MEA_acute_burst_number: CCTE's Neural Acute Assay for Single-Electrode Bursts, Shafer Lab (AID 2284013)
Summary of the method: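 Burst totals were derived with adaptive spike detection (8x rms threshold) on filtered signals from rat cortical cultures; change relative to pre-treatment baseline after 40-min compound exposure (0.03-40 uM) was fitted in the negative direction against DMSO.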

[9] = CCTE_Shafer_MEA_acute_burst_duration_mean: CCTE's Neural Acute Assay for Mean Burst Duration, Shafer Lab (AID 2284014);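 note: hits are decreases in mean burst duration relative to DMSO controls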
Summary of the method: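 Acute exposure of mature rat cortical networks (DIV 13 or 15) grown on microelectrode arrays to 0.03-40 uM compound. Mean burst duration compared with the 40-min pre-dose baseline over a 40-min post-dose recording at 37 C.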

[10] = CCTE_Shafer_MEA_acute_per_burst_spike_number_mean: CCTE's Neural Acute Assay for Average Number of Spikes Per Burst, Shafer Lab (AID 2284015);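 note: hits are decreases in mean spikes per burst versus baseline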
Summary of the method: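 Rat primary cortical neurons on 48-well MEAs (DIV 13 or 15) were treated with 0.03-40 uM compound at 37 C. Mean spikes per burst over 40 min were recorded before and after exposure and expressed as percent change from baseline, relative to DMSO.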

[11] = CCTE_Shafer_MEA_acute_interburst_interval_mean: CCTE's Neural Acute Assay for Mean Interburst Interval, Shafer Lab (AID 2284016);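 note: percent change of mean interburst interval versus each well's own pre-dose baseline; curves fitted for decrease in interburst interval relative to DMSO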
Summary of the method: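 Rat primary cortical neurons on 48-well MEAs at DIV 13 or 15 were exposed acutely to 0.03-40 uM. Spikes detected at 8x rms noise, 37 C. Mean interburst interval from 40 min recordings expressed as percent change from 40 min pre-treatment baseline.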

[12] = CCTE_Shafer_MEA_acute_burst_percentage_mean: CCTE's Neural Acute Assay for Percentage of Spikes in a Burst, Shafer Lab (AID 2284017);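 note: curve fitted for loss of signal so potency reflects decreased burst percentage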
Summary of the method: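 Primary rat cortical neurons on 48-well MEA plates, treated on DIV 13 or 15 at 0.03-40 uM. Spikes detected at 8x rms noise at 37C; percent change from 40-min baseline to 40-min post-dose recording, fitted versus DMSO.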

[13] = CCTE_Shafer_MEA_acute_burst_percentage_std: CCTE's Neural Acute Assay for Standard Deviation of Burst Percentage, Shafer Lab (AID 2284018);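 note: fitted in the negative direction so actives lower burst percentage SD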
Summary of the method: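 Primary rat cortical neurons on 16-electrode MEA wells were recorded 40 min at baseline (DIV 13 or 15), then 40 min after compound (0.03-40 uM), at 37 C. Well value is SD across electrodes of spikes-in-bursts/total spikes; endpoint is percent change, DMSO-referenced.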

[14] = CCTE_Shafer_MEA_acute_per_network_burst_spike_number_mean: CCTE's Neural Acute Assay for Average Number of Spikes in a Network Burst, Shafer Lab (AID 2284019)
Summary of the method: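 Acute exposure of rat primary cortical networks (DIV 13/15) on MEAs; adaptive spike detection at 8x rms noise, 37 C. Percent change in spikes per network burst after 40 min with compound (0.03-40 uM), negative direction vs DMSO.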

[15] = CCTE_Shafer_MEA_acute_per_network_burst_spike_number_std: CCTE's Neural Acute Assay for Standard Deviation of Number of Spikes in a Network Burst, Shafer Lab (AID 2284020);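 note: fitted for decrease in spike-number SD versus DMSO so actives lower it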
Summary of the method: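 Acute MEA exposure, rat cortical neurons, 0.03-40 uM. Per-well % change versus own baseline; DMSO as negative control.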

[16] = CCTE_Shafer_MEA_acute_per_network_burst_electrodes_number_mean: CCTE's Neural Acute Assay for Mean Number of Electrodes in a Network Burst, Shafer Lab (AID 2284021);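 note: curves fitted for decreases only so hits reduce electrodes per burst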
Summary of the method: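 Percent change from baseline was computed as mean electrode count per network burst, comparing 40 min recordings before and during compound (0.03-40 uM) exposure. Cultures were rat cortical neurons at DIV 13 or 15, recorded on MEAs at 37 C with an adaptive 8x rms threshold.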

[17] = CCTE_Shafer_MEA_acute_network_burst_percentage: CCTE's Neural Acute Assay for Percentage of Network Bursts, Shafer Lab (AID 2284022);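 note: curves fitted for loss so actives lower network burst percentage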
Summary of the method: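 Network burst percentage (spikes in network bursts divided by total spikes) recorded at 37 C over 40 min baseline and 40 min after compound, 0.03-40 uM, in rat cortical cultures at DIV 13 or 15. Analysed as percent change from baseline versus DMSO.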

[18] = CCTE_Shafer_MEA_acute_cross_correlation_area: CCTE's Neural Acute Assay for Area of Cross Correlation, Shafer Lab (AID 2284024);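 note: area under pooled inter-electrode spike cross-correlation near zero lag as percent change from own baseline; curves fitted for loss of cross-correlation area so actives lower synchrony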
Summary of the method: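 Percent change in well-wide cross-correlation area (window around zero lag) between 40 min baseline and 40 min post-compound recordings, 37 C; rat cortical cultures on MEA at DIV 13 or 15, dosed 0.03-40 uM, wells needing >/= 10 active electrodes.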

[19] = CCTE_Shafer_MEA_acute_cross_correlation_HWHM: CCTE's Neural Acute Assay for Cross Correlation at Half Width at Half Maximum, Shafer Lab (AID 2284026);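 note: percent change per well from pre-dose baseline in spike cross-correlogram half width; hits are a decrease in cross-correlogram half width relative to DMSO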
Summary of the method: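 Per-well percent change in cross-correlogram half width at half maximum, derived from 40-min recordings before and after compound (0.03-40 uM) at 37 C. Cultures were rat cortical neurons, DIV 13 or 15, with adaptive spike detection at 8x rms.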

[20] = CCTE_Shafer_MEA_acute_synchrony_index: CCTE's Neural Acute Assay for Synchrony, Shafer Lab (AID 2284027);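 note: network synchrony index of spontaneous spiking in primary rat cortical neurons on MEAs; fitted for loss of signal so actives lower synchrony relative to DMSO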
Summary of the method: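 Rat cortical cultures, DIV 13/15; spikes detected at 8x rms noise, 300-5000 Hz band-pass. Compound 0.03-40 uM, ≥3 wells; 40-min pre- and post-exposure recordings, 37 C. Readout: % change in synchrony index; loss-of-signal fit vs DMSO.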

Measured: AC50

Sequence of Estrogen receptor (Homo sapiens) (P03372 whole entry, looked up): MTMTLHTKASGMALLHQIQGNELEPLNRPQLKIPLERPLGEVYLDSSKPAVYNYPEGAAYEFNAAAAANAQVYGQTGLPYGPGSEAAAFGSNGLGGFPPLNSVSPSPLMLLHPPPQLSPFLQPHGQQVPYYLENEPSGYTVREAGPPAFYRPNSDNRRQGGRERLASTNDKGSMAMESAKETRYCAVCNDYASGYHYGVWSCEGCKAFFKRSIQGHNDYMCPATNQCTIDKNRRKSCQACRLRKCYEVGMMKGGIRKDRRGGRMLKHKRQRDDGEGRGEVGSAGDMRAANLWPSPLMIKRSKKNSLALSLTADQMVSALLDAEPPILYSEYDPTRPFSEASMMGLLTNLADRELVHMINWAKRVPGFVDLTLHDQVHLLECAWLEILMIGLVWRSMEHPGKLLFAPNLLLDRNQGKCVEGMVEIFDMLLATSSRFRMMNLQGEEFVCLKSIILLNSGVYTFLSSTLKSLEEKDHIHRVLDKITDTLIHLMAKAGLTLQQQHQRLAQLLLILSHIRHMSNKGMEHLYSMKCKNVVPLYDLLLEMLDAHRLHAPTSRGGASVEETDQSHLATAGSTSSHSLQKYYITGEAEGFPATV

CN(N=O)C(=O)N[C@@H]1[C@@H](O)[C@H](O)[C@@H](CO)O[C@@H]1O
inactive: [1] | [2] | [3]

Cc1cccc(C)n1
inactive: [1] | [2] | [3]

Brc1ccccn1
inactive: [1] | [2] | [3]

CCCCCCCCCCCCCCCCC
inactive: [1] | [2]

O=C(c1ccccc1)c1ccc(O)cc1O
inactive: [1] | [2]

CCCCCCCCCCCCC[N+](C)(C)Cc1ccccc1
inactive: [1] | [2] | [3]

CCC(Cc1c(I)cc(I)c(N)c1I)C(=O)O (stereo not given)
inactive: [1] | [2]

CC(=O)CCC(C)C
inactive: [1] | [2] | [3]

CCCCC(CC)COC(=O)c1ccc(N(C)C)cc1 (stereo not given)
active: [5] 16200 nM
inactive: [1] | [2] | [4]

CCN=c1cc2oc3cc(NCC)c(C)cc3c(-c3ccccc3C(=O)OCC)c-2cc1C
active: [1] 214 nM and 159 nM | [2] 96.9 nM and 51.2 nM
inactive: [3]

CCOC(=O)C1CC(=O)C(=C(O)C2CC2)C(=O)C1 (stereo not given)
inactive: [1] | [2]

CCCCCCCCCc1ccc(OCCO)cc1
inactive: [1] | [2] | [3]

Cc1cc(=O)[nH]c(C(C)C)n1
inactive: [1] | [2] | [3]

Cc1cnccn1
inactive: [1] | [2] | [3]

C[C@]12CC[C@H]3C(=CCc4cc(O)ccc43)[C@@H]1CCC2=O
inactive: [1] | [2] | [3]

CCCCCCCC/C=C\CCCCCCCC(=O)N(C)CC(=O)O
inactive: [1] | [2] | [3]

CCCCCCCCn1sc(Cl)c(Cl)c1=O
inactive: [1] | [2] | [3]

CSc1ccc(Cl)cc1
inactive: [1] | [2]

CC(C)(C)c1cc(CCC(=O)OCC(COC(=O)CCc2cc(C(C)(C)C)c(O)c(C(C)(C)C)c2)(COC(=O)CCc2cc(C(C)(C)C)c(O)c(C(C)(C)C)c2)COC(=O)CCc2cc(C(C)(C)C)c(O)c(C(C)(C)C)c2)cc(C(C)(C)C)c1O
inactive: [1] | [2] | [3]

CN(C)C(C)(C)CO
inactive: [1] | [2] | [3]

O=S(=O)(O)c1ccc(Cl)cc1
inactive: [1] | [2]

CSc1ccc(O)cc1C
inactive: [1] | [2] | [3]

CC1CCCCC1
inactive: [1] | [2] | [3]

CCN=C1C=CC(=C(c2ccc(N(CC)CC)cc2)c2ccc(N(CC)CC)cc2)c2ccccc21
inactive: [1] | [2] | [9] | [13] | [14]
active: [6] 559 nM | [7] 559 nM | [3] 92200 nM | [8] 545 nM | [10] 518 nM | [11] 361 nM | [12] 549 nM | [15] 718 nM | [16] 498 nM | [17] 762 nM | [18] 302 nM | [19] 883 nM | [20] 541 nM

Cc1ccc(O)c(-n2nc3ccccc3n2)c1
active: [4] 21700 nM | [5] 10200 nM
inactive: [1] | [2] | [3]

CCc1ccc(C)nc1
inactive: [1] | [2] | [3]

Source: PubChem BioAssay (EPA / NIEHS)
